Screening results as filed in PubChem.
ELG1 DNA repair: ELG1-dependent DNA repair inhibition; HEK293T ELG1-luciferase reporter, luminescence, 16 h; DNA damage induced by 5-fluorouridine; Potency, µM (titrated, usually from 46.1 µM), for the others: at the top dose activity change, negative = inhibition, usual class: inhibitors; 330,000 compounds, 2.3% hits; also: % is scaled to controls: 0 for no effect and ±100 for the full control effect; nearly all actives have a fitted effect of over 55% in size
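Overnight (16 hr) co-exposure of 2,000 cells/well to 5-fluorouridine and compound at 37 °C preceded detection. Luciferase was quantified via ONE-Glo luminescence; loss of signal denotes inhibition.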
Tb PFK block: inhibitors of T. brucei phosphofructokinase. T. brucei PFK, ADP-Glo luminescence. Potency, µM (highest dose often 57.5 µM), for the others: top-dose activity, negative = inhibition, usual class: inhibitors. 330,000 compounds, 0.17% hits. AID 485367;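 also: 0% = uninhibited 1x PFK enzyme wells and -100% = no-enzyme wells; nearly all actives have a fitted effect of over 60% in size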
Target sequence (O15648 whole entry, looked up): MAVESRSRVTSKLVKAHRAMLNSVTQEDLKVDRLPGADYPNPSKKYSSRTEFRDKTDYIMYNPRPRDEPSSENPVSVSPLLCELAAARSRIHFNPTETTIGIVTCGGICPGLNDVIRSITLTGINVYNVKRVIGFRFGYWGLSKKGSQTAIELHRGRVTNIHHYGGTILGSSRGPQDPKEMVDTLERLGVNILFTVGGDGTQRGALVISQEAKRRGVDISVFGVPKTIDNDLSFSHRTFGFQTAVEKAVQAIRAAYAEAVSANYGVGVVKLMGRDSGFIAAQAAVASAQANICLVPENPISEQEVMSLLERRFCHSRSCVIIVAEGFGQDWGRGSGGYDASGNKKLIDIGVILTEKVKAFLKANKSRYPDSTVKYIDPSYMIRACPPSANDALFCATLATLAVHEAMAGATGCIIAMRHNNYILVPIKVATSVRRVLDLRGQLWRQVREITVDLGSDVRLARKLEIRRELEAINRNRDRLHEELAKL
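PFK 1.25 nM, F6P 0.5 mM, ATP 0.1 mM, 0.1 M TEA pH 8.0, 5 mM MgCl2, 0.01% Tween20, 0.1% BSA; 45 min RT. ADP-Glo readout. qHTS titration up to 57 uM; curves fitted, compounds curve-classed.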
Rango dissoc inh: prevents RanGTP from dissociating the Rango-importin beta complex | Potency, µM (titrated, usually from 46.1 µM), for the others: at the top dose activity change, negative = inhibition | O95149+P62826 | 340,000 compounds, 0.071% hits | Biochemical FRET Rango-importin beta, RanGTP-induced dissociation; calls by dose curve; also: % of control where 0% means no effect; nearly all actives have a fitted effect of over 45% in size
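Rango/importin beta premix (0.1/0.25 uM final), PBS + 1 mM DTT + 0.02% Tween-20 + 0.1% BSA; cpd 5 min RT; FRET pre-read; + RanGTP-RCC1 (0.6 uM Ran, 2 mM GTP, 0.2 uM RCC1); 45 min RT; FRET post-read, ex 430, em 486/530 nm.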
PKM2 activator: increases activity of human pyruvate kinase M2; purified PKM2, Kinase-Glo ATP luminescence, activation; response scale: 0% is enzyme alone, no compound; P14618; 260,000 compounds, 0.34% hits; Potency, µM (series often up to 57.5 µM), for inactives: at the highest dose activation, hits mostly activators; also: % is scaled to controls: 0 for no effect and ±100 for the full control effect; nearly all actives have a fitted effect of over 55% in size
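hPK-M2, >95% pure; 0.1 mM ADP / 0.5 mM PEP final; imidazole pH7.2 buffer w/ 7 mM MgCl2, 50 mM KCl; 1 h RT; Kinase-Glo lum. Intermediate enzyme activity for dual inhibitor/activator qHTS.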
Tb PGK inh: inhibitors of T. brucei phosphoglycerate kinase; Potency, µM (top dose mostly 57.5 µM), for the others: at the highest dose activity change, negative = inhibition, most hits filed as inhibitors; PGK/GAPDH coupled, Kinase-Glo luminescence, 60 min; 380,000 compounds, 0.043% hits; P07378; also: % is scaled to controls: 0 for no effect and ±100 for the full control effect; nearly all actives have a fitted effect of over 60% in size
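Recombinant glycosomal PGK reaction used 1,3-bisphosphoglycerate generated in-well by GAPDH (100nM final) in 100mM TEA pH 7.6, 5mM MgCl2, 0.01% Tween-20. After 60 minutes at room temperature, ATP was read by Kinase-Glo Plus luminescence end-point.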
Rango-impB inh: prevents formation of the Rango-importin beta complex. Potency, µM (series often up to 92.2 µM), without a hit: at the top dose inhibition of complex formation. 340,000 compounds, 0.031% hits. Rango CFP/YFP FRET sensor + importin beta, 45 min. Q14974; calls by dose curve;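 also: 0% = DMSO wells and 100% = buffer wells lacking importin beta; nearly all actives have a fitted effect of over 15% in size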
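FRET biosensor (snurportin 1 IBB flanked by EYFP and cerulean), 50 nM, with compound 5 min, then 0.125 microM importin beta in PBS, 1 mM DTT, 0.02% Tween-20, 0.1% BSA. CFP/YFP ratio read after 45 min at room temperature; pre-read flags interference.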
Active calls of the source: *; [ ] = remark or other dose. Sampled rows, rich in hits. Any-hit rate of the full collection: about 2.4%. Unless noted, calls follow the shape of the dose curve; as a rule, active = well fitted curve in the direction sought with a large enough effect; inconclusive = small, poorly fitted or top-dose-only effect, or another doubt; inactive = no such curve, though single readings can be large; an effect the other way counts as inactive or inconclusive. Potency is read from the fitted curve at half-maximal effect.

Cc1c(N=C2C=CC(=O)c3ccccc32)c(=O)n(-c2ccccc2)n1C was read as ELG1 DNA repair 20.6µM*, Tb PFK block -1.1%, Rango dissoc inh -3.4%, PKM2 activator 13.7%, Tb PGK inh -0.7% and Rango-impB inh -3.2%.
Screening Cc1ccc(NC(=O)/C(=C\c2cccc([N+](=O)[O-])c2)NC(=O)c2cccs2)cc1 returned ELG1 DNA repair 8.9%, Tb PFK block 2.0%, Rango dissoc inh 6.4%, PKM2 activator 3.1%, Tb PGK inh -0.5% and Rango-impB inh 2.1%.
For CC(Sc1ccc([N+](=O)[O-])cn1)C(=O)Nc1nccs1 (stereo not drawn) the results were ELG1 DNA repair 5.3%, Tb PFK block -3.1%, Rango dissoc inh -16.3%, PKM2 activator 6.31µM*, Tb PGK inh -8.0% and Rango-impB inh 0.2%.
COc1ccc(CN(C)C(=O)C(Cc2ccccc2)NC(=O)c2ccccc2)cc1F (stereo not drawn) was read as ELG1 DNA repair 14.6µM*, Tb PFK block -0.2%, Rango dissoc inh 13.9%, Tb PGK inh -0.1% and Rango-impB inh 3.0%.
Screening Cc1cccc(NC(=S)NCc2ccc3c(c2)cc(C)n3C)c1C returned ELG1 DNA repair 25.9µM*, Tb PFK block -26.1%, Rango dissoc inh -6.6%, PKM2 activator -4.7%, Tb PGK inh 2.6% and Rango-impB inh 2.3%.
`COc1ccc2[nH]c(=O)c(CN(CC3CCCO3)S(=O)(=O)c3ccccc3F)cc2c1` (stereo not drawn) gave ELG1 DNA repair inconclusive, Tb PFK block 8.8%, Rango dissoc inh -21.4%, Tb PGK inh 8.2% and Rango-impB inh 0.9%.
COc1ccc(OC)c(C2=Nn3c(nnc3-c3cc(OC)c(OC)c(OC)c3)SC2)c1 was read as ELG1 DNA repair inconclusive, Tb PFK block -7.0%, Rango dissoc inh -1.8%, PKM2 activator 0.1%, Tb PGK inh -1.4% and Rango-impB inh 0.4%.
COc1ccc(C(C)(C)C)cc1NC(=O)c1[nH]c(C)c(C(C)=O)c1C was read as ELG1 DNA repair 5.8µM*, Tb PFK block -4.9%, Rango dissoc inh 11.2%, PKM2 activator 17.8µM*, Tb PGK inh 6.0% and Rango-impB inh -4.2%.
`COCCCNc1nc2c(c(=O)n(C)c(=O)n2C)n1Cc1cccc(OC)c1` gave ELG1 DNA repair 14.6µM*, Tb PFK block -1.4%, Rango dissoc inh -6.0%, PKM2 activator 8.5%, Tb PGK inh -2.6% and Rango-impB inh -1.7%.
For CCOc1cccc(-c2nn(-c3ccccc3)cc2/C=C(/C#N)C(=O)NCCCn2ccnc2)c1 the results were ELG1 DNA repair inconclusive, Tb PFK block -1.1%, Rango dissoc inh -4.7%, PKM2 activator 6.3%, Tb PGK inh -9.1% and Rango-impB inh 0.6%.
For COC(=O)c1c(NC(=O)c2ccoc2C)sc(C)c1C the results were ELG1 DNA repair 9.3%, Tb PFK block 2.2%, Rango dissoc inh -18.4%, PKM2 activator -13.7%, Tb PGK inh 0.0% and Rango-impB inh -2.5%.
CCCN(C(=O)c1cc2c(s1)CCC2)c1c(N)n(Cc2ccccc2)c(=O)[nH]c1=O was read as ELG1 DNA repair 0.6%, Tb PFK block -10.1%, Rango dissoc inh -22.1%, PKM2 activator 22.4µM*, Tb PGK inh -5.7% and Rango-impB inh -5.4%.
For O=C(C[C@H]1C/C=C\C[C@H](NC(=O)OCC2c3ccccc3-c3ccccc32)C(=O)OC[C@H](Cc2ccccc2)NC1=O)N[C@H](CO)Cc1ccccc1 the results were ELG1 DNA repair 11.0%, Tb PFK block 2.1%, Rango dissoc inh 10.1%, Tb PGK inh -0.7% and Rango-impB inh -0.2%.
O=c1c2ccccc2nc(/C=C/c2ccccc2)n1CCc1ccccc1 was read as ELG1 DNA repair 20.6µM*, Tb PFK block -7.0%, Rango dissoc inh 39.7%, PKM2 activator 3.8%, Tb PGK inh -0.1% and Rango-impB inh 0.4%.
Screening COc1ccc(-c2cc(C(=O)Nc3c(C)n(C)n(-c4ccccc4)c3=O)c3ccccc3n2)cc1 returned ELG1 DNA repair 16.4µM*, Tb PFK block -1.5%, Rango dissoc inh -0.5%, PKM2 activator 4.6%, Tb PGK inh inactive and Rango-impB inh 0.6%.
CC(C)(C)NC(=S)N/N=C\c1ccc(-c2ccc([N+](=O)[O-])cc2)o1 was read as ELG1 DNA repair 20.6µM*, Tb PFK block -1.4%, Rango dissoc inh inconclusive, PKM2 activator inconclusive, Tb PGK inh -2.7% and Rango-impB inh inconclusive.
For COc1ccc(C(=O)c2sc(NC(C)C)nc2N)cc1OC the results were ELG1 DNA repair inconclusive, Tb PFK block 3.1%, Rango dissoc inh 4.9%, PKM2 activator -5.1%, Tb PGK inh -1.9% and Rango-impB inh -0.6%.
`O=C(CSc1nnc(-c2ccccn2)o1)Nc1ccccc1F` gave ELG1 DNA repair inconclusive, Tb PFK block -9.5%, Rango dissoc inh -0.1%, PKM2 activator -0.5%, Tb PGK inh 0.7% and Rango-impB inh 0.7%.
Screening COc1ccccc1CN1CCCC(CN(CCN(C)C)C(=O)c2ccc(C)cc2)C1 (stereo not drawn) returned ELG1 DNA repair -0.5%, Tb PFK block 0.8%, Rango dissoc inh 6.9%, PKM2 activator 0.9%, Tb PGK inh -9.0% and Rango-impB inh -4.7%.
O=c1cc2oc3cc(O)c(O)cc3c(-c3ccccc3[N+](=O)[O-])c-2cc1O was read as ELG1 DNA repair 20.6µM*, Tb PFK block -8.9%, Rango dissoc inh -3.5%, Tb PGK inh inconclusive and Rango-impB inh inconclusive.
N#C/C(=C/c1cn(-c2ccccc2)nc1-c1cccc(OCc2ccccc2)c1)C(=O)NCCCn1ccnc1 was read as ELG1 DNA repair 13µM*, Tb PFK block 0.3%, Rango dissoc inh -3.0%, PKM2 activator -2.1%, Tb PGK inh -4.4% and Rango-impB inh inconclusive.
For CC(=O)Nc1ccc(/C=N/NC(=O)c2cc(-c3ccco3)nc3ccccc23)cc1 the results were ELG1 DNA repair -13.9%, Tb PFK block -11.6%, Rango dissoc inh 2.2%, PKM2 activator 6.9%, Tb PGK inh 1.9% and Rango-impB inh -1.7%.
Screening c1cncc(CSc2nnc3ccc(-c4cccs4)nn23)c1 returned ELG1 DNA repair inconclusive, Tb PFK block -2.5%, Rango dissoc inh -0.4%, PKM2 activator 25.1µM*, Tb PGK inh -11.6% and Rango-impB inh -2.1%.
COc1ccc(N2C(=O)CSC23C(=O)N(CC(=O)NCCc2ccccc2)c2ccccc23)cc1 (stereo not drawn) was read as Tb PGK inh -2.1%.
Screening Cc1ccc(-n2ncc3c(=O)n(Cc4cccc(Cl)c4)cnc32)cc1C returned Tb PGK inh -6.9%.
